Source: PubChem BioAssay (National Center for Advancing Translational Sciences (NCATS))
Only some compounds are listed: those with a hit (about 4.3% of all), similar ones and a draw of the others.
SW480 rerep: induces DNA re-replication in SW480 colon adenocarcinoma cells | SW480 DNA re-replication, Hoechst DNA content imaging, 48 h | Potency, µM (doses to about 46.1 µM), usual class: activators | hit rate 1.8% among 340,000 | AID 624297; note: nearly all actives have a fitted effect of over 55% in size
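DNA re-replication was detected as more nuclei of elevated Hoechst intensity after 48 hr exposure to compound (23 nL pinned per well of 250 cells).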
uPA surface inh: cell surface uPA generation inhibition; Potency, µM (series often up to 38.3 µM), most hits filed as inhibitors; cell surface uPA generation assay, qHTS; hit rate 0.31% among 330,000; active = well fitted inhibition curve with a large enough effect; inconclusive = small, poorly fitted or top-dose-only effect; inactive = no such curve, though single readings can be large or run the other way; tested in mouse RAW 264.7 cells; note: nearly all actives have a fitted effect of over 55% in size
Giardia killer: kills Giardia lamblia. AID 540267. Giardia lamblia trophozoite viability. hit rate 0.15% among 340,000. activity change, % at 7.66 µM, hits read low; in the data active = activity change below about -80%; inconclusive = between about -30% and that limit;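 note: parasites exposed to compound for two days anaerobically before the ATP read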
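Trophozoite viability was measured as ATP-dependent luminescence, read 15-30 min after reagent addition. Before that, parasites at 100 cells/well were exposed to compounds for 48 h, anaerobically, at 37 deg C.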
MCF10A rereplic: DNA re-replication induction in MCF 10a cells; MCF 10A DNA re-replication, Hoechst nuclear intensity, 48 h; Potency, µM (top dose mostly 46.1 µM), hits mostly activators; hit rate 2.9% among 350,000; note: nearly all actives have a fitted effect of over 50% in size
Each line names hits and unclear results; the compound was inactive in the other large screens. Unless noted, calls come from the whole dose curve; as a rule, active = well fitted activation curve with a large enough effect; inconclusive = small, poorly fitted or top-dose-only effect; inactive = no such curve, though single readings can be large or run the other way.

Cc1ccc(-n2nnc(-c3cccnc3)n2)cc1	uPA surface inh inconclusive
CCNC(=O)/C(C#N)=C/c1c(N2CC(C)OC(C)C2)nc2ccccn2c1=O (configuration not stated)	none
O=C(NNC(=S)NC(=O)c1ccccc1)c1cccnc1	none
CC(=O)Nc1ccc(N=c2cc([N+](=O)[O-])cc(Cl)n2O)cc1	SW480 rerep 23.1µM, MCF10A rereplic inconclusive
COCCCNc1nc2ccccc2nc1NS(=O)(=O)c1ccc(C)cc1C	Giardia killer inconclusive
Cc1cc(NCCC(C)C)n2nc(C)c(-c3ccccc3)c2n1	MCF10A rereplic 15µM (no result: uPA surface inh)
COC(=O)c1cc(NC(=O)c2cc(-c3ccc(C(F)(F)F)cc3)oc2C(F)(F)F)ccc1N1CCOCC1	SW480 rerep 5.8µM
N/C(=N\OC(=O)c1ccc([N+](=O)[O-])cc1)c1cccnc1	none
CCCN1CNc2c(c(=O)[nH]c(=S)n2CCc2c(C)cccc2C)C1	none (no result: SW480 rerep, uPA surface inh, MCF10A rereplic)
O=C1OCCN1C(=O)[C@H]1[C@H](c2ccc(F)cc2)C(c2ccc(F)cc2)=NN1c1ccccc1	SW480 rerep 18µM, MCF10A rereplic 5.8µM
COc1cc([N+](=O)[O-])cc(/C=N/N(CCC#N)C(C)=O)c1O	SW480 rerep 5.8µM, MCF10A rereplic inconclusive
COc1ccccc1C(=O)Nc1nc2cc3c(cc2s1)OCCO3	SW480 rerep inconclusive, uPA surface inh 2.8µM, Giardia killer inconclusive, MCF10A rereplic inconclusive
COc1cccc(-c2c(-c3cc(OC)cc(OC)c3)n(C)c3ccc(-c4ccc(OC)nc4)cc23)c1	none
COc1ccc(CC(=O)NCc2ccc(-n3cccc3)cc2)cc1OC	SW480 rerep 5.2µM, MCF10A rereplic 5.8µM
COc1ccc(-c2cc(C(=O)N3CCCC3)c3ccccc3n2)cc1	uPA surface inh inconclusive
CC(=O)Nc1ccc(Oc2ccc([N+](=O)[O-])cc2Cl)cc1	none
S=C(NCCc1ccccn1)Nc1ccccc1Cl	SW480 rerep 9.2µM
COC(=O)c1ccc(Cn2cnc3c(Cl)ncnc32)cc1	none
COc1ccccc1OCCSc1nc2ccccc2n1CC(N)=O	none
CSCCC1NC(=O)C(C(C)=NNC(N)=O)=C1O (configuration not stated)	none
Cc1ccc(NC(=O)c2cc(N3C(=O)C=CC3=O)ccc2N2CCOCC2)cc1	SW480 rerep inconclusive, MCF10A rereplic 13µM
CCCN(CC(=O)Nc1ccc(F)c(F)c1F)C(=O)C1CC(=O)N(Cc2ccccc2)C1 (configuration not stated)	none
N#C/C(=C\N1CCN(Cc2ccc3c(c2)OCO3)CC1)c1nc2ccccc2s1	SW480 rerep inconclusive, MCF10A rereplic 21µM (no result: uPA surface inh)
CC(=O)Nc1cc2c3c(cccc3c1)-c1ccccc1-2	SW480 rerep 16.4µM, MCF10A rereplic 2.31µM
O=C(NC1CCCc2c1cnn2-c1ccccc1F)c1ccccc1N1CCOCC1 (configuration not stated)	none
O=C(COC(=O)c1ccc([N+](=O)[O-])o1)NC1CCCC1	none
O=S1(=O)NCC23CCC(CC21)O3 (configuration not stated)	none (no result: SW480 rerep, uPA surface inh, MCF10A rereplic)
Cc1cc(C)c(S(=O)(=O)/N=C2\C=C(Nc3ccc(C(=O)O)cc3)C(=O)c3ccccc32)c(C)c1	SW480 rerep inconclusive
COc1cc2c(c(OC)c1OC)-c1ccc(OC)c(=O)cc1[C@@H](N(C)CC#CCO)CC2	SW480 rerep inconclusive, MCF10A rereplic inconclusive
CC1CC(OC(=O)C(O)c2ccccc2)CC(C)(C)C1 (configuration not stated)	none (no result: uPA surface inh, Giardia killer)
O=C1c2ccccc2C2=Nc3ccccc3SC(c3cccc(F)c3)C12 (configuration not stated)	SW480 rerep inconclusive, MCF10A rereplic 12µM
COc1ccc(CN2CCn3nc(C(=O)NC4CC4)cc3C2=O)cc1	Giardia killer inconclusive
O=C(N/N=C/c1cn(-c2cccs2)nc1-c1ccccc1)c1ccccc1O	SW480 rerep inconclusive, MCF10A rereplic 14.6µM
CCOC(=O)Cc1ccc(NS(=O)(=O)c2ccc(SC)cc2)cc1	none
COc1ccccc1C(=O)NC(=O)Cn1nc(C)c([N+](=O)[O-])c1C	none
Cc1ccc(COc2cccc(/C=N/NC(=O)c3nnn(-c4nonc4N)c3C)c2)cc1	MCF10A rereplic 2.6µM
C=CCSc1nc(-c2ccc(OC)cc2)c(C#N)c(=O)n1CC=C	MCF10A rereplic 20.6µM
COc1cc(NCc2ccc3nc(N)nc(N)c3c2C)cc(OC)c1OC	none (no result: uPA surface inh, Giardia killer)
CC(=O)c1c(-c2ccccc2)[nH]c2ccccc12	SW480 rerep inconclusive, MCF10A rereplic 16µM
CC(=O)c1c(C)[nH]c(C(=O)NCCc2ccc(Cl)cc2)c1C	MCF10A rereplic 3.66µM
Clc1ccc(Cn2ncc3c(NCc4ccccc4)ncnc32)cc1	SW480 rerep inconclusive, MCF10A rereplic 6.5µM
Clc1ccc(SCc2cc(N3CCOCC3)nc(-c3ccccn3)n2)cc1	SW480 rerep 8.2µM, MCF10A rereplic inconclusive
c1ccc(-c2noc(C34CC5CC(CC(C5)C3)C4)n2)cc1	MCF10A rereplic 11.6µM
Cc1cc(-n2c(C)cc(C(=O)CSc3[nH]c(=O)cc(C(F)(F)F)c3C#N)c2C)no1	SW480 rerep 3.3µM, MCF10A rereplic inconclusive
COc1ccc(C=NN=C2c3ccccc3-c3ccccc32)cc1OC	none
CCc1nnc(NC(=O)c2ccc(S(=O)(=O)N(C)c3ccccc3)cc2)o1	SW480 rerep 15µM, uPA surface inh inconclusive
CCOC(=O)c1c2ccc(OCC(=O)N/N=C/c3ccc(C)cc3)cc2n2ccccc12	SW480 rerep inconclusive, MCF10A rereplic 2.6µM
Cc1ccsc1CN(C)C(=O)CN1C(=O)NC(c2ccccc2)(c2ccccc2)C1=O	none
Cc1ccc(NC2=CC(=O)CC(c3ccccc3)C2)cc1 (configuration not stated)	SW480 rerep 21µM, MCF10A rereplic 8.2µM
CC(C)c1ccc(NC(=O)CCc2ccccc2)cc1	SW480 rerep inconclusive, MCF10A rereplic 8.2µM
COc1ccccc1/C=C/C(=O)c1ccc(Cl)cc1	SW480 rerep inconclusive, MCF10A rereplic inconclusive (no result: uPA surface inh)
CN(C)c1cccc(C(=O)OCC(=O)NC2CCCC2)c1	none
CC(=O)[C@H]1CC[C@H]2[C@@H]3CC=C4C[C@@H](O)CC[C@]4(C)[C@H]3CC[C@]12C	none
O=C(CCCN1C(=O)/C(=C\c2cccs2)SC1=S)Nc1ccc(O)cc1	SW480 rerep 21µM
COc1ccccc1N(Cc1ccccc1)S(=O)(=O)c1cc(C(=O)O)ccc1Cl	MCF10A rereplic 18µM
O=C(NCc1ccc(Cl)cc1)c1ccc(CSc2nc3ccncc3[nH]2)cc1	none
Cc1ccc2c(c1)COc1c3ccc(C(=O)NCCO)cc3nn1-2	uPA surface inh inconclusive
O=C1/C(=C\c2ccccc2)CCC/C1=C/c1ccccc1	SW480 rerep inconclusive, MCF10A rereplic 15µM
